In PubChem BioAssay:
A number with no mark means an inactive call. The rule behind the calls is not given here.

These compounds were tested against Pantothenate synthetase (Mycobacterium tuberculosis (strain ATCC 25618 / H37Rv)) (UniProt P9WIL5) (assay: Recombinant Mtb pantothenate synthetase (PanC) inhibitors, coupled enzyme, confirmatory (AID 375;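 note: 0% = full reaction with vehicle and 100% = no enzyme background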)). Settings: coupled enzyme assay; at 10 µM, stronger effect = higher value.
Sequence of Pantothenate synthetase (Mycobacterium tuberculosis (strain ATCC 25618 / H37Rv)) (P9WIL5 whole entry, looked up): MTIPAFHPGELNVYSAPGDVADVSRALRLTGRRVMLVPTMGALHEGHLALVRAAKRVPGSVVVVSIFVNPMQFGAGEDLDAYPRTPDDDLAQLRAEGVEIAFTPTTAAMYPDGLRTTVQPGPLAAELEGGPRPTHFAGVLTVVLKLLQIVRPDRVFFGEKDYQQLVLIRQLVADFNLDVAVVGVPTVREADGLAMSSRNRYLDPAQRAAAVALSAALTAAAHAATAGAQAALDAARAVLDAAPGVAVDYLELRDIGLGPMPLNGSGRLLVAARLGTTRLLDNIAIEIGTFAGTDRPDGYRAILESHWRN

Structure (SMILES) | inhibition [%]
CC(=O)[C@@]1(O)CC[C@H]2[C@@H]3C[C@H](C)C4=CC(=O)CC[C@]4(C)[C@H]3CC[C@@]21C | 1
O=C(CCn1cccc1)N1CCc2ccccc21 | 0
CC(=O)Nc1ccn(-c2ccccc2)n1 | 2
Cc1csc2nc(CSc3ccc(Cl)cc3)cn12 | 0
O=C(CCCCCN1C(=O)CCC1=O)NCc1ccccc1 | 11
CCc1ccccc1NC(=O)C(C#N)Cc1cccnc1 (stereo not given) | 0
CCOC(=O)Cn1c(N2CCOCC2)nc2c1c(=O)[nH]c(=O)n2C | 5
O=P(O)(CCc1ccccc1)CN1CCCCC1 | 6
COc1ccc(C(=O)Nc2cccc(C)c2)cc1S(=O)(=O)N1CCOCC1 | 1
CCc1nc2sc(C)c(C)c2c(=O)n1CCO | 7
CCOc1ccccc1C1CC(=O)Nc2cc3c(cc21)OCO3 (stereo not given) | 0
CCOC(=O)c1sc(Nc2nc3c(OC)cccc3s2)nc1C | 1
COCCNC(=O)C(c1cccs1)N(C(=O)Cn1nnc2ccccc21)c1ccccc1 (stereo not given) | 6
CC(=O)c1ccccc1OCCn1nnc(-c2ccc(C)cc2)n1 | 0
CS(=O)(=O)N1CCCC(C(=O)NCc2ccccc2Cl)C1 (stereo not given) | 0
COc1ccc(Nc2ncnc3c2cnn3-c2ccccc2)cc1OC | 1
COc1ccc(OCC(=O)N2CCN(C(=O)c3cccs3)CC2)cc1 | 5
Cc1ccc(S(=O)(=O)NCC(=O)OCC(=O)Nc2ncc(Cl)cc2Cl)cc1 | 0
CCOC(=O)/C=C1\SCC(=O)N1Cc1ccc(Br)cc1 | 0
O=C(c1ccc(-c2cccc(C(F)(F)F)c2)o1)N1CCOCC1 | 0

Structure (SMILES) | inhibition [%]
COc1cccc2c1C(=O)c1c(O)c3c(c(O)c1C2=O)C[C@@](O)(C(=O)CO)C[C@@H]3O[C@H]1C[C@H](N)[C@H](O)[C@H](C)O1 | 5
COc1ccccc1-n1nnnc1SCc1cc2c(cc1Br)OCO2 | 0
CSc1nc2ccccc2c(=O)n1N | 0
CC1CCCCN1CCNS(=O)(=O)c1ccc2c(c1)oc(=O)n2C (stereo not given) | 0
COc1ccc(Cl)cc1NC(=O)CCN1CCN(c2ccccc2C)CC1 | 0
CNCCC(Oc1ccc(C(F)(F)F)cc1)c1ccccc1 (stereo not given) | 4
COc1cc(/C=N/n2cnnc2)ccc1OCC(=O)N1CCOCC1 | 0
COCCNC(=O)c1cc2c(-c3ccccc3F)nn(C)c2s1 | 8
COc1cc(NC(=O)Cc2cccs2)ccc1-n1cnnn1 | 10
COC(=O)Cn1c(C)nc2c(sc3nc(C)cc(C)c32)c1=O | 3
CC(=O)n1cc(-c2ccncc2)c2ccccc21 | 0
COc1cc(NC(=O)c2cccs2)cc(OC)c1 | 0
COc1cc(C2Nc3cccc4cccc(c34)N2)cc(OC)c1O | 0
O=C1NC(Nc2ccccn2)(C(F)(F)F)C(=O)N1c1ccc(F)cc1 (stereo not given) | 0
O=S(=O)(Cc1ccccc1)N1CCCCCC1 | 0
Cc1cc(C)c2c(CC(=O)NCc3ccco3)coc2c1 | 0
Oc1cc(NCc2cccnc2)ccc1-c1nc2ccccc2o1 | 0
CC(C)(C)c1cc(CCC(=O)N2CCNCC2)c(C(C)(C)C)cc1O | 0
CCOC(=O)CCCOC(=O)c1ccc(S(=O)(=O)N(C)C)cc1 | 0
Cc1ccc(NC(=O)CSc2nnc(-c3ccc(S(=O)(=O)N4CCOCC4)cc3)n2C)cc1 | 1
